The text below walks through data of publication PMC7862700, “An all-to-all approach to the identification of sequence-specific readers for epigenetic DNA modifications on cytosine”.

What all share (experiment): DAPPL (digital affinity profiling via proximity ligation, sequencing); 10 mM Tris-HCl pH 7.5, 50 mM NaCl, 1 mM DTT, 4% glycerol, room temperature, 30 min; GST-TFs on glutathione beads, 16-mer random dsDNA library, 0.1% formaldehyde crosslink after washing; high values mean tight binding
The target of experiment [1] is T1, FEV (Homo sapiens, UniProt Q99581 1-238).
T1 sequence: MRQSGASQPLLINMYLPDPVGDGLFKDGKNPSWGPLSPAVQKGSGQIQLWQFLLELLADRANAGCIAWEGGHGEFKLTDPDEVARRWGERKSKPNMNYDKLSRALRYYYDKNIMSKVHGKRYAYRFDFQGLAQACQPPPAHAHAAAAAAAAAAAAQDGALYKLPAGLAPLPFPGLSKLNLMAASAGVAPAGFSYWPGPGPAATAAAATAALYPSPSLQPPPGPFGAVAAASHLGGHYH
As to conditions: protein: recombinant; tags: N-terminal GST; dsDNA, one strand shown. Put shortly:
(§1)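 Pools were built from human transcription factors expressed in yeast as GST fusions, captured on glutathione beads and DNA-barcoded, along with a tag-only sample. Incubation with 200 nmole of a 16-mer random double-stranded DNA library lasted 30 min at room temperature in Tris/NaCl/DTT/glycerol buffer, and was followed by washing, 0.1% formaldehyde crosslinking, proximity ligation, PCR amplification and Illumina NextSeq500 sequencing. Binding signal is the quotient of each hexamer's read frequency for a factor and its frequency for the tag-only sample.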

Experiment [2] addresses ETV5 (Homo sapiens, UniProt P41161 1-510). As to conditions: protein: recombinant; tags: N-terminal GST; dsDNA, one strand shown. Put shortly: as §1
In experiment [3] the target is HSF1 (Homo sapiens, UniProt Q00613 1-529). As to conditions: protein: recombinant; tags: N-terminal GST; chain copies: 3; dsDNA, one strand shown. Put shortly: as §1
Sequence of HSF1 (Q00613 whole entry): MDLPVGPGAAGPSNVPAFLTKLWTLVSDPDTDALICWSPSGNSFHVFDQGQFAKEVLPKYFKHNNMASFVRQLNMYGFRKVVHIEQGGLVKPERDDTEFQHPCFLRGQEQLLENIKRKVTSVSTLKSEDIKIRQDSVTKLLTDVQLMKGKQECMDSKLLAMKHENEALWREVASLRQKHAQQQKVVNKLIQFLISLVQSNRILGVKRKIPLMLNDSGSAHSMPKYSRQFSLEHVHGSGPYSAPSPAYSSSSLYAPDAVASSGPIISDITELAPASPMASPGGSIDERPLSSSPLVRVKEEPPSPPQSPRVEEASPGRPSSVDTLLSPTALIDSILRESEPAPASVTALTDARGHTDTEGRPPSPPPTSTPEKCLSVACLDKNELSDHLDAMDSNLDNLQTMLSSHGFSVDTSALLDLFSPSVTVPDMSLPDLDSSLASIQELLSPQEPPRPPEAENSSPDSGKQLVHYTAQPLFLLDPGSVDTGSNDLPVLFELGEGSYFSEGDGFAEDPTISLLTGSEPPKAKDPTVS
The target of experiment [4] is T2, SPIC (Homo sapiens, UniProt Q8N5J4 1-248).
T2 sequence: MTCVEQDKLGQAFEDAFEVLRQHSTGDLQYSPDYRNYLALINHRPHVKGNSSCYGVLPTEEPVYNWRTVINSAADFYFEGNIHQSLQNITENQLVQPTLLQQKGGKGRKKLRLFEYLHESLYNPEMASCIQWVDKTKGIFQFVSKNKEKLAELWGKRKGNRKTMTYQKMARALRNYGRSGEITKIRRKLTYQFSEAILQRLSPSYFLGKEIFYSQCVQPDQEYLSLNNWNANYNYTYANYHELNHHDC
As to conditions: protein: recombinant; tags: N-terminal GST; dsDNA, one strand shown. Put shortly:
as §1

Experiment [5] has as its target ELF4 (Homo sapiens, UniProt Q99607 1-663). Particulars: protein: recombinant; tags: N-terminal GST; dsDNA, one strand shown. Put shortly:
as §1

The target in experiment [6] is T3, ELK4 (Homo sapiens, UniProt P28324-2 1-405).
T3 sequence: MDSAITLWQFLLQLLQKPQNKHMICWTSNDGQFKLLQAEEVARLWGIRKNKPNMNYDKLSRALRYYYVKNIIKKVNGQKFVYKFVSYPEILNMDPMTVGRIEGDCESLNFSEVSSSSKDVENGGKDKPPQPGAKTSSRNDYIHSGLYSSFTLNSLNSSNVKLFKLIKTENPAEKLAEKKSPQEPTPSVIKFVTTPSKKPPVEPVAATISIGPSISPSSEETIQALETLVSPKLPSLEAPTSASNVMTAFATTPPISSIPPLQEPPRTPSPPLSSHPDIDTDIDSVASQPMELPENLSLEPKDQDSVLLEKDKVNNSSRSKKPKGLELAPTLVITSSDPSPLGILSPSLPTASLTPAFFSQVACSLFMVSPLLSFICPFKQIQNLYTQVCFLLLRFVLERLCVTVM
As to conditions: protein: recombinant; tags: N-terminal GST; dsDNA, one strand shown. Put shortly: as §1

Experiment [7] concerns the target T4, ETV2 (Homo sapiens, UniProt O00321 1-342).
T4 sequence: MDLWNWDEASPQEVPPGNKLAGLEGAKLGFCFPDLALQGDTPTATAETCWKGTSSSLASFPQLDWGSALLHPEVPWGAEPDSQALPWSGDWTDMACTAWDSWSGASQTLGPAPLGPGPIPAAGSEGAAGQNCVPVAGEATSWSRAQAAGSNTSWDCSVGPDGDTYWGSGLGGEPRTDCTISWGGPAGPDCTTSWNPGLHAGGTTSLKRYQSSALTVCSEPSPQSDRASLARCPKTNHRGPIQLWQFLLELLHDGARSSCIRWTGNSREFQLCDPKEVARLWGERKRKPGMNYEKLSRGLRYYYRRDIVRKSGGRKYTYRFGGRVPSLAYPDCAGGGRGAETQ
As to conditions: protein: recombinant; tags: N-terminal GST; dsDNA, one strand shown. Put shortly: as §1

For experiment [8], the target named is T5, ELF3 (Homo sapiens, UniProt P78545 1-371).
T5 sequence: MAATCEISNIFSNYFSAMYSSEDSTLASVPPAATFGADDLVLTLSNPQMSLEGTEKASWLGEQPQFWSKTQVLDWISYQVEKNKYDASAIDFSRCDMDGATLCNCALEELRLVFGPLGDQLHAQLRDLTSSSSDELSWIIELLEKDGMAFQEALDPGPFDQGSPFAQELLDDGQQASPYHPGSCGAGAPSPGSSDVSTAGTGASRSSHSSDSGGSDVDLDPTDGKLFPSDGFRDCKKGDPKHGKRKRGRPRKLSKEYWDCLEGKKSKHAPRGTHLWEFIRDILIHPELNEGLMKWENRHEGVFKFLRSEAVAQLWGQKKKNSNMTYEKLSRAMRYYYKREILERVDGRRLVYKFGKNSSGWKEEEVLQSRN
Particulars: protein: recombinant; tags: N-terminal GST; dsDNA, one strand shown. Put shortly:
as §1

Experiment [9] addresses CRX (Homo sapiens, UniProt O43186 1-299). As to conditions: protein: recombinant; tags: N-terminal GST; dsDNA, one strand shown. Put shortly:
as §1

The target in experiment [10] is ETV1 (Homo sapiens, UniProt P50549 1-477). As to conditions: protein: recombinant; tags: N-terminal GST; dsDNA, one strand shown. Put shortly: as §1
Sequence of ETV1 (P50549 whole entry): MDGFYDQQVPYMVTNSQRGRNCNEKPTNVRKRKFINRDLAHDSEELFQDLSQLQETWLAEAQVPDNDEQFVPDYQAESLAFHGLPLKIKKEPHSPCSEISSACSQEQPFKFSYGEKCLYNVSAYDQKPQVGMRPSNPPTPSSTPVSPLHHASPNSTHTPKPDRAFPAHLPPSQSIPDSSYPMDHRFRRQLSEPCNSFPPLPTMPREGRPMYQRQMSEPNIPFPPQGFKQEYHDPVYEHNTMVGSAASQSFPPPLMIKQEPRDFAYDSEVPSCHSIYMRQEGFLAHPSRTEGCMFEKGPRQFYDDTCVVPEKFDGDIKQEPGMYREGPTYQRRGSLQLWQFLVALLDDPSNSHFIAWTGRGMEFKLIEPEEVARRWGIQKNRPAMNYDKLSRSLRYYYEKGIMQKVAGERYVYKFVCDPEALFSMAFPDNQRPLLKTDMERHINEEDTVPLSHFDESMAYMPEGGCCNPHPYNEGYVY

Sequence of ETV5 (P41161 whole entry): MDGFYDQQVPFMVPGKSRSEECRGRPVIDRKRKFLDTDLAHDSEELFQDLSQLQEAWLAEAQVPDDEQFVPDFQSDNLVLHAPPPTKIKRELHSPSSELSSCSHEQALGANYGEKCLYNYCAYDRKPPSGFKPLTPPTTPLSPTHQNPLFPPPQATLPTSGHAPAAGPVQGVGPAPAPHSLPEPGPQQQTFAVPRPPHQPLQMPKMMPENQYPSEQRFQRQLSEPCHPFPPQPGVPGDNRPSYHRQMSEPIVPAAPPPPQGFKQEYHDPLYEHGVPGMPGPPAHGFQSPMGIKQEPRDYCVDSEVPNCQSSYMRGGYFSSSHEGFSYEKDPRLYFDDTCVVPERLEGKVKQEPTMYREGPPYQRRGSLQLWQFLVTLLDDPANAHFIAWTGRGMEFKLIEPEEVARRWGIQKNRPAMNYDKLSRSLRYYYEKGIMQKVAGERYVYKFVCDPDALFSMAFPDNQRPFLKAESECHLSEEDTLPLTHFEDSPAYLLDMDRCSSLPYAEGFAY
Sequence of CRX (O43186 whole entry): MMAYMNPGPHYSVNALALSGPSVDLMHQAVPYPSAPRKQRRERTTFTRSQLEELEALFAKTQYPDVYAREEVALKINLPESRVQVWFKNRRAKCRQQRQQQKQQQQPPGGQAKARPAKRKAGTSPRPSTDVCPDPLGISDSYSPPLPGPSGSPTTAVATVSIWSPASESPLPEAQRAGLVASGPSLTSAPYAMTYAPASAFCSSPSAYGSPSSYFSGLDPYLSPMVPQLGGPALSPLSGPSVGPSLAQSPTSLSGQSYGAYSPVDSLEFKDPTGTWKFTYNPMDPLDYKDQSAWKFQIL
Sequence of ELF4 (Q99607 whole entry): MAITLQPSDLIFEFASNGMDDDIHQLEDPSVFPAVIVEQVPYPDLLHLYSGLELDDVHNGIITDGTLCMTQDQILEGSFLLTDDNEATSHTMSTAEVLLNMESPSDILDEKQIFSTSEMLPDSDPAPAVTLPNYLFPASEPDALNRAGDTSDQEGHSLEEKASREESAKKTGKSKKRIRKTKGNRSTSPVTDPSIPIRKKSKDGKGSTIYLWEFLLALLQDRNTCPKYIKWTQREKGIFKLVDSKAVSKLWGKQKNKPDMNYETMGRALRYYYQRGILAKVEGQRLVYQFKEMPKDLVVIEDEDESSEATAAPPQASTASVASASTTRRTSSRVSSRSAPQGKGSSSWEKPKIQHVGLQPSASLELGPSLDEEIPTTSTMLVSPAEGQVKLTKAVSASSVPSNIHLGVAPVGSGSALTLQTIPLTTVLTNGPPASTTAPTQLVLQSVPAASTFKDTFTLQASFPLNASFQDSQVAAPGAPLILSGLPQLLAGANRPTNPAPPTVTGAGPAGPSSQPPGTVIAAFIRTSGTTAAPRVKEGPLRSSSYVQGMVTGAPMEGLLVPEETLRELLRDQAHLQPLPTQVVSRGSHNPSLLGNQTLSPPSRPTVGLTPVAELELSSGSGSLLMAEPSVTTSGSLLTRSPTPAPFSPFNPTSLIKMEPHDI

As to CGAAAC, the binding signal is 1.2 fold enrichment (6-mer frequency, TF over GST control) in experiment [1]; 1.25 fold enrichment (6-mer frequency, TF over GST control) in [2]; 1.58 fold enrichment (6-mer frequency, TF over GST control) in [3]; 1.27 fold enrichment (6-mer frequency, TF over GST control) in experiment [4]; 1.2 fold enrichment (6-mer frequency, TF over GST control) in experiment [5]; 1.15 fold enrichment (6-mer frequency, TF over GST control) in experiment [6]. In addition, the binding signal was 1.22 fold enrichment (6-mer frequency, TF over GST control) in experiment [7]; 1.15 fold enrichment (6-mer frequency, TF over GST control) in [8]; 1.02 fold enrichment (6-mer frequency, TF over GST control) in [9]; 1.21 fold enrichment (6-mer frequency, TF over GST control) in [10].
